Measured values: PubChem BioAssay (NCATS)
Where “and” joins values, the source holds several entries; their conditions need not be identical. Equal values may be shown once. Inconclusive results are not listed. Calls of active or inactive are those of the source. Unless noted, calls follow the shape of the dose curve; as a rule, active = well fitted curve in the direction sought with a large enough effect; inconclusive = small, poorly fitted or top-dose-only effect, or another doubt; inactive = no such curve, though single readings can be large; an effect the other way counts as inactive or inconclusive.

Columns and labels:
[1] = qHTS assay for small molecule disruptors of the mitochondrial membrane potential - 1 hr assay (AID 651754; calls by dose curve; also: % is scaled to controls: 0 for no effect and ±100 for the full control effect; nearly all actives have a fitted effect of over 35% in size)
In short: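 HepG2 cells, attached overnight at 37C, were exposed to compound or DMSO vehicle for 1 hr at 37C, 5% CO2, then stained with Mito-MPS dye for 30 min. Red aggregate versus green monomer fluorescence reports membrane potential.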

[2] = qHTS assay for small molecule disruptors of the mitochondrial membrane potential - 5 hr assay (AID 651755; calls by dose curve; also: % is scaled to controls: 0 for no effect and ±100 for the full control effect; nearly all actives have a fitted effect of over 40% in size)
In short: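 HepG2 cells (2,000/well), attached overnight, exposed to compound 5 hr at 37C, then Mito-MPS dye 30 min. Fluorescence read for monomers (490/535 nm) and aggregates (540/590 nm).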

[3] = target: Tumor necrosis factor (Homo sapiens) (UniProt P01375); experiment: qHTS assay to identify small molecules that stimulate Tumor Necrosis Factor-alpha (TNF-alpha) secretion (AID 651757; active = well fitted curve in the direction sought with a large enough effect in the signal ratio; the % refers to the signal ratio; also: 0% is about no effect)
In short: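 THP-1 cells were exposed to compounds for 17 hrs at 37 C, after which secreted TNF-alpha was measured by homogeneous HTRF (TR-FRET) using cryptate- and XL665-labeled anti-TNF-alpha antibodies, read after 3 hr at room temperature.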

[4] = qHTS assay for environmental chemicals that activate the Aryl hydrocarbon Receptor (AhR) signaling pathway (AID 651777); conditions: 1A2-DRE human hepatoma cells, luciferase, 24 h; activation: stronger effect = higher value; also: % of control where 0% means no effect; nearly all actives have a fitted effect of over 15% in size
In short: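 Following a 24 hr incubation with test chemicals at 37 C and 5% CO2, 1A2-DRE human hepatoma cells received One-Glo reagent; after 30 min at room temperature, luciferase output reflected CYP1A2 induction via AhR.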

[5] = target: Peroxisome proliferator-activated receptor alpha (Homo sapiens) (UniProt Q07869); experiment: qHTS assay for small molecule agonists of the peroxisome proliferator-activated receptor alpha (PPARalpha) signaling pathway (AID 651778); conditions: PathHunter PPARalpha complementation, chemiluminescence, 6 h; stronger effect = higher value; also: % of control where 0% means no effect
In short: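 Enzyme-fragment complementation assay in which ligand-bound PPARalpha translocates and forms an active enzyme that generates chemiluminescence. Cells were plated overnight, exposed to compound for 6 hr at 37 C, and then given detection reagent for 60 min at room temperature.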

[6] = target: Nuclear receptor ROR-gamma (Homo sapiens) (UniProt P51449); experiment: qHTS assay for small molecule antagonists of the retinoid-related orphan receptor gamma (ROR-gamma) signaling pathway (AID 651802); also: series mostly up to about 92 µM; % is scaled to controls: 0 for no effect and ±100 for the full control effect; nearly all actives have a fitted effect of over 60% in size
In short: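 CHO cells carrying TET-inducible ROR-gamma and an ROR response element–luciferase reporter were exposed to compound, then induced with doxycycline. After 16hr at 37C, luminescence was read; lower signal indicates antagonism.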

[7] = qHTS assay for small molecule agonists of the antioxidant response element (ARE) signaling pathway measured by Nrf2-dependant transcriptional activity (AID 720636; active = well fitted curve in the direction sought with a large enough effect in the repeat runs; an effect the other way counts as inactive or inconclusive;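 also: HepG2 cells with an ARE-driven luciferase reporter; % of control where 0% means no effect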)
In short: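 ONE-Glo luminescence, read 30 min after reagent addition at room temperature, reflected ARE reporter activity in HepG2 cells that had been incubated with compound for 16 hr at 37 C in 1% dialyzed FBS.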

[8] = qHTS assay for small molecule antagonists of the retinoid-related orphan receptor gamma (ROR-gamma) signaling pathway - cell viability counter screen (AID 720652; active = well fitted curve in the direction sought with a large enough effect in the repeat runs; an effect the other way counts as inactive or inconclusive;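 also: series mostly up to about 92 µM; compound exposure lasted 16 hr before ATP read; % is scaled to controls: 0 for no effect and ±100 for the full control effect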)
In short: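 Counter screen in CHO cells carrying TET-inducible ROR-gamma and an ROR response element-luciferase reporter; cells plated 5 hr, compound pinned, doxycycline added, then 16 hr at 37 C. Viability read as intracellular ATP by CellTiter-Glo luminescence.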

[9] = qHTS assay for small molecule agonists of the antioxidant response element (ARE) signaling pathway measured by Nrf2-dependant transcriptional activity - cell viability counter screen (AID 720653; active = well fitted curve in the direction sought with a large enough effect in the repeat runs; an effect the other way counts as inactive or inconclusive; also: % is scaled to controls: 0 for no effect and ±100 for the full control effect); conditions: ARE-bla HepG2 viability, CellTiter-Glo ATP luminescence, 16 h; stronger effect = lower value
In short: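 ARE-bla HepG2 cells treated with compounds for 16 h at 37C; this counter screen measures viability as intracellular ATP by CellTiter-Glo luminescence after 30 min at room temperature.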

[10] = qHTS assay for cell viability of HEK293 cells (AID 743288); conditions: ATP luminescence (CellTiter-Glo), 18 h, stronger effect = lower value; also: % is scaled to controls: 0 for no effect and ±100 for the full control effect; nearly all actives have a fitted effect of over 50% in size
In short: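 Luminescent ATP quantitation served as the viability read-out. Cells (parental HEK293, 2,000/well) received compounds after at least 5 h at 37 C and were exposed for 18 h before a 30 min room-temperature reagent step.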

[11] = qHTS assay for cell viability of the p53RE-bla HCT-116 cell line (AID 743292); also: % is scaled to controls: 0 for no effect and ±100 for the full control effect; nearly all actives have a fitted effect of over 55% in size
In short: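 After plating at 4,000 cells per well and a 5 h rest at 37 C, HCT-116 cells carrying p53RE-bla received test chemicals in DMSO. Sixteen hours later at 37 C, CellTiter-Glo was added and luminescence recorded following 30 min at room temperature.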

[12] = target: Nuclear receptor subfamily 1 group I member 2 (Rattus norvegicus) (UniProt Q9R1A7); experiment: qHTS assay for small molecule activators of the rat pregnane X receptor (rPXR) signaling pathway (AID 651751; call rule not given here; also: 0% is about no effect); conditions: rPXR reporter cells, luciferase (One-Glo), 24 h
[13] = qHTS assay for small molecule activators of the human pregnane X receptor (PXR) signaling pathway (AID 720659; call rule not given here; also: 0% is about no effect)

Chain of Tumor necrosis factor (Homo sapiens) (P01375 whole entry, looked up): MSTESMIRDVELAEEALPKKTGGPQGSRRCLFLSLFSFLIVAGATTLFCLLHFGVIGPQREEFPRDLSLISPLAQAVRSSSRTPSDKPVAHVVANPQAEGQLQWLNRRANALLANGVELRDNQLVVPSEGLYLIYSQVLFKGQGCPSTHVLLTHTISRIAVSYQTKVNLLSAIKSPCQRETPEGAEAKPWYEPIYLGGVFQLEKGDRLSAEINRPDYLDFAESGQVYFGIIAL
Chain of Peroxisome proliferator-activated receptor alpha (Homo sapiens) (Q07869 whole entry, looked up, the tested form may be a part): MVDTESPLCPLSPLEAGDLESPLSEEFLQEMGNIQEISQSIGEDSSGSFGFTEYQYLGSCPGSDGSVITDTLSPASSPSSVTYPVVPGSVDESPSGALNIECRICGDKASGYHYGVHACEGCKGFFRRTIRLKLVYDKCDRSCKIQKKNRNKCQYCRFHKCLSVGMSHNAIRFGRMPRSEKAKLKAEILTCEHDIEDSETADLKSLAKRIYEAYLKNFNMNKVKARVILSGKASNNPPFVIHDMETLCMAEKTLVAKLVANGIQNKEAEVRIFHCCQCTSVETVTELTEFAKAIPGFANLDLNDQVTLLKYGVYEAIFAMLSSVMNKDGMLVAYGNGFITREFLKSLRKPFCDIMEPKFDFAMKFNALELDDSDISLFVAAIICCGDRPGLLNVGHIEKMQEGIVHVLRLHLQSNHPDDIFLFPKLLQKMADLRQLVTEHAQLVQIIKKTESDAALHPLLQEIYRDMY
Chain of Nuclear receptor subfamily 1 group I member 2 (Rattus norvegicus) (Q9R1A7 whole entry, looked up): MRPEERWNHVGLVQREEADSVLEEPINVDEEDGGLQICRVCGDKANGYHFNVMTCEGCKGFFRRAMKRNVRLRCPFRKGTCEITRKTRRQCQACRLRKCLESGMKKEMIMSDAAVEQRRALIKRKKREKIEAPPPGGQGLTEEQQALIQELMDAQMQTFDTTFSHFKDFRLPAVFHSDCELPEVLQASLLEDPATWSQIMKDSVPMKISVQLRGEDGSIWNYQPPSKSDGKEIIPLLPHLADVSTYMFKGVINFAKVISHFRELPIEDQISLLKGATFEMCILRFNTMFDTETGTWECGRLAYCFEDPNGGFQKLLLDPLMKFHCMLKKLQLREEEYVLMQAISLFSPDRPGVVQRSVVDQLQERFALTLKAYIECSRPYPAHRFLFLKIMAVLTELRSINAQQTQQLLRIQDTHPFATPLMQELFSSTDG
Chain of Nuclear receptor ROR-gamma (Homo sapiens) (P51449 whole entry, looked up): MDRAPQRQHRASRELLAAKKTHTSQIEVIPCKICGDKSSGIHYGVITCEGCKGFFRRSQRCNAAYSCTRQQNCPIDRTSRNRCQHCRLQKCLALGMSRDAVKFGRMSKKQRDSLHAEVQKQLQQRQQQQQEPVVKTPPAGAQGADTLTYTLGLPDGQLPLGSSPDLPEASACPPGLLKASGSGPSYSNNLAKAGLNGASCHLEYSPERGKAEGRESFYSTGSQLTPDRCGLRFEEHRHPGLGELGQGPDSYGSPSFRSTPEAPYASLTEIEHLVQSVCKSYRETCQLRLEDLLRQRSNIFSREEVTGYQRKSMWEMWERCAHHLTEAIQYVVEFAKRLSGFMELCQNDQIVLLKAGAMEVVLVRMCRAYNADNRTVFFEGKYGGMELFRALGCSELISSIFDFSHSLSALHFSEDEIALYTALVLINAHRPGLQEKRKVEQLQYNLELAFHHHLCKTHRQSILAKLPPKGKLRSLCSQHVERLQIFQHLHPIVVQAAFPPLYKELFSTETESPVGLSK

NC=O
inactive: Potency [1] | Potency [2] | Potency [3] | activation [4] 1.58% | max response [5] -1.01% | Potency [6] | outcome [7] | Potency [8] | max response [9] 6.13% | max response [10] -0.0358% | Potency [11] | max response [12] -1.14% | outcome [13]

c1ccc2n[nH]nc2c1
inactive: Potency [1] | Potency [2] | Potency [3] | activation [4] 0.556% | max response [5] -6.33% | Potency [6] | outcome [7] | Potency [8] | max response [9] 3.37% | max response [10] -14.1% | Potency [11] | max response [12] -4.36% | outcome [13]

CC(=O)Nc1ccc(C)cc1
inactive: Potency [1] | Potency [2] | Potency [3] | activation [4] -0.295% | max response [5] -1.18% | Potency [6] | outcome [7] | Potency [8] | max response [9] 2.3% | max response [10] -2.69% | Potency [11] | max response [12] -0.0412% | outcome [13]

O=[N+]([O-])c1cc(C(F)(F)F)ccc1Cl
inactive: Potency [1] | Potency [2] | Potency [3] | activation [4] 1.14% | max response [5] 0.399% | Potency [6] | outcome [7] | Potency [8] | max response [9] -6.2% | max response [10] -0.584% | Potency [11] | max response [12] 0.829% | outcome [13]

CCc1ccccc1
inactive: Potency [1] | Potency [2] | Potency [3] | activation [4] 3.73% | max response [5] -3.6% | Potency [6] | outcome [7] | Potency [8] | max response [9] -7.67% | max response [10] -3.72% | Potency [11] | max response [12] -0.471% | outcome [13]

Cc1ccccc1C(N)=O
inactive: Potency [1] | Potency [2] | Potency [3] | activation [4] -0.0237% | max response [5] -0.838% | Potency [6] | outcome [7] | Potency [8] | max response [9] -2.23% | max response [10] 10.1% | Potency [11] | max response [12] -3.36% | outcome [13]

CCCC=O
inactive: Potency [1] | Potency [2] | Potency [3] | activation [4] -0.933% | max response [5] 2.48% | Potency [6] | outcome [7] | Potency [8] | max response [9] -6.36% | max response [10] -2.32% | Potency [11] | max response [12] 1.21% | outcome [13]

CCOc1cccc(N)c1
inactive: Potency [1] | Potency [2] | Potency [3] | activation [4] 1.67% | max response [5] 0.865% | Potency [6] | outcome [7] | Potency [8] | max response [9] -7.78% | max response [10] 5.75% | Potency [11] | max response [12] -4.44% | outcome [13]

CC/C=C1/OC(=O)c2ccccc21
inactive: Potency [1] | Potency [2] | Potency [3] | activation [4] 0.751% | max response [5] -2.48% | Potency [6] | outcome [7] | Potency [8] | max response [9] 4.48% | max response [10] -15.4% | Potency [11] | max response [12] -1.09% | outcome [13]

O=C(O)c1cccc([N+](=O)[O-])c1
inactive: Potency [1] | Potency [2] | Potency [3] | activation [4] 0.347% and -2.14% | max response [5] -2.18% and -2.21% | Potency [6] | outcome [7] | Potency [8] | max response [9] 20.3% and -7.83% | max response [10] 4.89% and -8.68% | Potency [11] | max response [12] -0.759% and -3.01% | outcome [13]

CCCCCCCCCCCCOCC1CO1 (stereo not drawn)
inactive: Potency [1] | Potency [2] | Potency [3] | activation [4] 0.152% | max response [5] -0.128% | Potency [6] | outcome [7] | Potency [8] | max response [9] 2.47% | max response [10] -5.24% | Potency [11] | max response [12] 1.3% | outcome [13]

Cc1c(C(=O)O)cccc1[N+](=O)[O-]
inactive: Potency [1] | Potency [2] | Potency [3] | activation [4] 1.63% | max response [5] -0.685% | Potency [6] | outcome [7] | Potency [8] | max response [9] 17.9% | max response [10] 6.06% | Potency [11] | max response [12] 0.0854% | outcome [13]

CCCCCCCN
inactive: Potency [1] | Potency [2] | Potency [3] | activation [4] -0.576% | max response [5] -4.9% | Potency [6] | outcome [7] | Potency [8] | max response [9] -1.43% | max response [10] 9.44% | Potency [11] | max response [12] -0.183% | outcome [13]

CC(=O)OCCC(C)C
inactive: Potency [1] | Potency [2] | Potency [3] | activation [4] 0.441% | max response [5] -9.14% | Potency [6] | outcome [7] | Potency [8] | max response [9] -11% | max response [10] 3.44% | Potency [11] | max response [12] 8.07% | outcome [13]

CCCCOCCOCCOCCCC
inactive: Potency [1] | Potency [2] | Potency [3] | activation [4] -0.359% | max response [5] -5.07% | Potency [6] | outcome [7] | Potency [8] | max response [9] 10.5% | max response [10] 3.02% | Potency [11] | max response [12] -1.56% | outcome [13]

CC(=O)OC(C)C
inactive: Potency [1] | Potency [2] | Potency [3] | activation [4] -2.35% | max response [5] -3.3% | Potency [6] | outcome [7] | Potency [8] | max response [9] -4.19% | max response [10] 1.6% | Potency [11] | max response [12] -1.92% | outcome [13]
